# Reference: the supplement of paper PMC8728848
# This is one part of a sample in which the strongest signals are shown more often than they occur.
# B1: ASA (Allium sativum) (protein)
# chain: KAHEKERMGRNTPSAKLMSIAAVAAILTILASTCMARNLLTNGEGLYAGQSLNVEPYHFIMQEDCNLVLYDHSTAVWATNTDIPGKKECRAVLQSDGNFVVYDADGRPLWASHSVRGNGNYVLVLQEDGNVVIYGSDIWSTGTYVKAARGPVVVAMNGTVDGGSLIRPVIVNKNHVPVIRKVGTLSRNILRNDEGLYAGQSLDVEPYHFIMHEDCNLVLYDHSTAVWASNTDIPGKKGCKAVLQSDGNFVVYDAEGRSLWASHSVRGNGNYVLVLQEDGNVVIYGSDIWSTDTYRKSARGPVIRKVGTLAGAA
# What was measured:
# Assay in all cases: glycan array binding signal (z-score within array); higher = stronger binding
# Settings in all cases: glycan notation: IUPAC condensed, linker removed
# Fuc(a1-2)Gal = molecular target: Fuc(a1-2)Gal
# Procedure, shortened: (§1)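 The binding signal is a Z-score computed within each array. Data were drawn from 3228 arrays in the Consortium for Functional Glycomics database, restricted to those with a known protein sequence. Scores were averaged over arrays of the same protein sequence at different concentrations or buffers, and over linkers, and negative values can be taken as non-binding.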
# [1] = molecular target: Fuc(a1-2)Gal(b1-4)[Fuc(a1-3)]GalNAc(b1-3)Gal(b1-4)[Fuc(a1-3)]GlcNAc(b1-3)Gal(b1-4)[Fuc(a1-3)]GalNAc
# Procedure, shortened: as §1
# [2] = molecular target: Fuc(a1-3)[Gal(b1-4)]GlcNAc(b1-4)Gal(b1-4)[Fuc(a1-3)]GlcNAc(b1-4)Gal(b1-4)[Fuc(a1-3)]GlcNAc
# Procedure, shortened: as §1
# Gal(b1-3)GalNAc = molecular target: Gal(b1-3)GalNAc
# Procedure, shortened: as §1
# [3] = molecular target: Gal(b1-3)GalNAc(b1-3)Gal(b1-4)GlcNAc
# Procedure, shortened: as §1
# [4] = molecular target: Gal(b1-3)[GlcNAc(b1-6)]GalNAc
# Procedure, shortened: as §1
# [5] = molecular target: Gal(b1-4)GlcNAc(b1-3)GalNAc
# Procedure, shortened: as §1
# Gal4S6S(b1-4)GlcNAc = molecular target: Gal4S6S(b1-4)GlcNAc
# Procedure, shortened: as §1
# GalNAc(b1-4)GlcNAc = molecular target: GalNAc(b1-4)GlcNAc
# Procedure, shortened: as §1
# Glc(a1-6)Glc(a1-6)Glc = molecular target: Glc(a1-6)Glc(a1-6)Glc
# Procedure, shortened: as §1
# [6] = molecular target: Man(a1-2)Man(a1-2)Man(a1-3)Man
# Procedure, shortened: as §1
# [7] = molecular target: Man(a1-2)Man(a1-3)[Man(a1-2)Man(a1-6)]Man
# Procedure, shortened: as §1
# [8] = molecular target: Man(a1-2)Man(a1-3)[Man(a1-3)[Man(a1-6)]Man(a1-6)]Man(b1-4)GlcNAc(b1-4)GlcNAc
# Procedure, shortened: as §1
# [9] = molecular target: Man(a1-3)[Man(a1-6)]Man(a1-6)[Man(a1-3)]Man(b1-4)GlcNAc(b1-4)GlcNAc
# Procedure, shortened: as §1
# [10] = molecular target: Man(a1-3)[Man(a1-6)]Man(b1-4)GlcNAc(b1-4)GlcNAc
# Procedure, shortened: as §1
# [11] = molecular target: Neu5Ac(a2-3)Gal(b1-3)GalNAc(b1-3)Gal(a1-4)Gal(b1-4)Glc
# Procedure, shortened: as §1
# [12] = molecular target: Neu5Ac(a2-3)[GalNAc(b1-4)]Gal(b1-4)GlcNAc
# Procedure, shortened: as §1
# Neu5Gc(a2-3)Gal(b1-4)Glc = molecular target: Neu5Gc(a2-3)Gal(b1-4)Glc
# Procedure, shortened: as §1
binder,measurement,setting,value
B1,glycan array binding signal (z-score),Fuc(a1-2)Gal,-0.156
same,glycan array binding signal (z-score),[1],-0.081
same,glycan array binding signal (z-score),[2],-0.229
same,glycan array binding signal (z-score),Gal(b1-3)GalNAc,-0.222
same,glycan array binding signal (z-score),[3],-0.231
same,glycan array binding signal (z-score),[4],-0.211
same,glycan array binding signal (z-score),[5],-0.23
same,glycan array binding signal (z-score),Gal4S6S(b1-4)GlcNAc,-0.222
same,glycan array binding signal (z-score),GalNAc(b1-4)GlcNAc,-0.151
same,glycan array binding signal (z-score),Glc(a1-6)Glc(a1-6)Glc,-0.228
same,glycan array binding signal (z-score),[6],6.7
same,glycan array binding signal (z-score),[7],2.2
same,glycan array binding signal (z-score),[8],6.08
same,glycan array binding signal (z-score),[9],5.45
same,glycan array binding signal (z-score),[10],6.64
same,glycan array binding signal (z-score),[11],-0.228
same,glycan array binding signal (z-score),[12],-0.172
same,glycan array binding signal (z-score),Neu5Gc(a2-3)Gal(b1-4)Glc,-0.208
